# Bioassay records as filed in PubChem.
# FadD28 FP inh = inhibitors of FadD28 bisubstrate probe binding, primary screen, biochemical, fluorescence polarization, single point; 360,000 tested, 0.22% active; inhibition, % at 12.5 µM; Mycobacterium tuberculosis FadD28 fatty-acid-AMP ligase; in the data active = inhibition above about 8.5%, passing the limit was not always enough
# RecA splice inh = Mtb RecA intein splicing inhibitors, primary screen, biochemical, fluorescence, HTS; Protein RecA (Mycobacterium tuberculosis (strain ATCC 25618 / H37Rv)), P9WHJ3; cell-free RecA intein splicing; inhibition, % (test concentration not listed); 290,000 tested, 0.75% active; in the data active = inhibition above about 30%;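 also: 0% = vehicle wells and 100% = reference inhibitor control wells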
# UGM FP inh = M. tuberculosis UGM enzyme inhibitors, primary screen, biochemical, fluorescence polarization, single point | UDP-galactopyranose mutase (Mycobacterium tuberculosis (strain ATCC 25618 / H37Rv)), … | AID 504406, 2011 | inhibition, % at 10 µM | 320,000 tested, 0.06% active | purified UGM, fluorescence polarization probe displacement; in the data active = inhibition above about 10%, passing the limit was not always enough
# Target sequence (P9WIQ1 whole entry, looked up): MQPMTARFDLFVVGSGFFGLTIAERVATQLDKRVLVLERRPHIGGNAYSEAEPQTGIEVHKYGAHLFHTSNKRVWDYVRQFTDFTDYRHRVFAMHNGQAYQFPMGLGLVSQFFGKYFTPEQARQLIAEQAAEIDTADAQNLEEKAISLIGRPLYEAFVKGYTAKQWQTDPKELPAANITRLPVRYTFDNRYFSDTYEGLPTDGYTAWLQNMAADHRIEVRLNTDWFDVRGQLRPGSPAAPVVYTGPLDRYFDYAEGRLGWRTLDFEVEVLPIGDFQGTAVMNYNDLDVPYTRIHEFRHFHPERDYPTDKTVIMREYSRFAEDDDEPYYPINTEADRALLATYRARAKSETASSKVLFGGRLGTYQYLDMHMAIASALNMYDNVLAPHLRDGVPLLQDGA
# Rv3671c protease = Rv3671c serine protease inhibitors, primary screen, biochemical, fluorescence polarization, M. tuberculosis H37Rv; P9WHR9; inhibition, % at 5.96 µM; 320,000 tested, 0.048% active; AID 2606, 2010; in the data active = inhibition above about 38%;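 also: extracellular domain of Rv3671c used as enzyme; 0% = enzyme with DMSO and 100% = no enzyme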
# Mtb BioA inh = M. tuberculosis BioA enzyme inhibitors, primary screen, biochemical, plate reader, single point, HTS; 7,8-diaminopelargonic acid synthase BioA (Mycobacterium tuberculosis); purified M. tuberculosis BioA enzyme; inhibition, % at 9.99 µM; 360,000 tested, 0.096% active; AID 602481, 2012; in the data active = inhibition above about 40%
# TcdB inh = TcdB glycohydrolase inhibitors, primary screen, biochemical, single point, plate reader; Toxin B (Clostridioides difficile), P18177; TcdB glycohydrolase enzymatic assay; inhibition, % at 9.99 µM; 350,000 tested, 0.24% active; AID 652162, 2013; in the data active = inhibition above about 10%
# * = called active by the depositor; nt = not tested or not shown. Only some compounds are listed: those with a hit (about 0.9% of all), similar ones and a draw of the others.
SMILES,FadD28 FP inh,RecA splice inh,UGM FP inh,Rv3671c protease,Mtb BioA inh,TcdB inh
CCCC(=O)Nc1sc2c(c1C(=O)Nc1ccccn1)CCCC2,-2,9,0,-1,-1,12*
O=C(Oc1ccc(Br)cc1C(=S)N1CCCCC1)c1cc([N+](=O)[O-])cc([N+](=O)[O-])c1,-3,64*,3,-5,nt,nt
CCOC(=O)Cn1cc(/C=N/NC(=O)CC#N)c2ccccc21,-3,52*,0,3,0,2
Cc1ccc(-n2c(N)c(C#N)c(-c3ccccc3)c(C#N)c2=O)cc1,0,-1,2,2,0,nt
Cc1ccccc1/C=N/Nc1nc2ccccc2[nH]1,1,-1,0,8,nt,1
CCc1ccc2c(c1)C(c1ccc([N+](=O)[O-])cc1)=NNC(c1ccc(Br)cc1)=N2,-3,1,52*,-10,nt,3
C[C@@H]1CN([C@@H](C)CO)C(=O)Cc2cc(NC(=O)Nc3ccc(C(F)(F)F)cc3)ccc2O[C@H]1CN(C)CC1CCCCC1,nt,nt,nt,nt,-1,-1
COc1cc(/C=C/C(=O)N2CCCC=CC2=O)cc(OC)c1OC,nt,nt,nt,nt,nt,2
O=C(CCN1C(=O)/C(=C/c2ccco2)SC1=S)Nc1ccc(O)cc1C(=O)O,21*,-3,-1,nt,-1,0
Cc1nn(-c2ccccc2)c(Cl)c1C1C(C#N)=C(N)Oc2n[nH]c(C)c21 (stereo not given),-3,62*,1,3,0,nt
Cc1c(Br)c(=O)oc2c(Br)c(O)c(O)cc12,13*,-70,3,24,nt,-4
COc1ccc(-c2[nH]nc3c2C(c2ccc(OC(=O)N4CCOCC4)cc2)C(C#N)=C(N)O3)cc1 (stereo not given),nt,nt,-2,-9,nt,nt
Cc1cccc(N(C(=O)CNC(=O)c2ccco2)C(C(=O)NC2CCCCC2)c2cccnc2)c1 (stereo not given),1,-2,0,-11,-1,0
CCSC(=O)CCCCCCCCCCCO,18*,8,1,-2,3,nt
COCC(=O)N1C[C@H](C)[C@@H](OC)CN(C)C(=O)c2ccc(NC(=O)c3ccc(F)cc3)cc2OC[C@@H]1C,nt,nt,nt,nt,nt,-1
COc1cc(N2CCCC2)c(OC)cc1/C=C(/C#N)c1ccc(Br)cc1,-2,0,55*,0,-17,nt
CCC(=O)N1C[C@H](C)[C@@H](OC)CN(C)C(=O)c2cc(NC(=O)NC(C)C)ccc2OC[C@@H]1C,nt,nt,nt,nt,-1,-1
COc1ccc(CN2CCC(C(=O)Nc3ccc(Oc4cccnc4)cc3)CC2)cc1,16*,-6,4,-4,0,6
CC(=O)Oc1ccc(/C=N/NC(=O)CCSc2ccccc2)cc1,-5,14,-1,1,3,11*
C[C@@H]1CN([C@@H](C)CO)S(=O)(=O)c2ccc(-c3ccncc3)cc2O[C@@H]1CN(C)Cc1ccccc1,nt,nt,nt,nt,-1,0
O=C(C[C@@H]1C[C@H]2c3cc(NC(=O)NC4CCCCC4)ccc3O[C@H]2[C@@H](CO)O1)NCc1cccnc1,nt,nt,nt,nt,-1,0
COc1ccc(CSCC(=O)Nc2ccc(S(=O)(=O)N3CCCCCC3)cc2)cc1,12*,7,2,-41,nt,nt
N#C/C(=C\c1ccc2c(c1)OCCO2)C(=O)Nc1ccc(C(=O)O)cc1,-3,-1,3,4,-1,0
CO[C@@H]1CN(C)C(=O)c2ccc(NC(=O)Nc3c(C)noc3C)cc2OC[C@H](C)NC[C@@H]1C,nt,nt,nt,nt,1,nt
CCCNC(=O)N1C[C@@H](O)COC[C@@H]2O[C@H](CC(=O)N[C@@H]3CCN(Cc4ccccc4)C3)CC[C@H]21,nt,nt,nt,nt,1,nt
SMILES,FadD28 FP inh,RecA splice inh,UGM FP inh,Rv3671c protease,Mtb BioA inh,TcdB inh
Cc1nc(N)sc1C(=O)N/N=C/c1ccccc1[N+](=O)[O-],-1,-2,3,-2,-4,0
CCNC(=O)C[C@H]1CC[C@@H]2[C@H](COc3ccc(NC(=O)c4ccc5c(c4)OCO5)cc3C(=O)N2C)O1,nt,nt,nt,nt,5,13*
Cc1ccc(SCc2[nH]nc3c2C2(C(=O)Nc4ccc(F)cc42)C(C#N)=C(N)O3)cc1 (stereo not given),-7,nt,0,8,0,nt
COc1ccccc1CNC(=O)CCCc1cn(C)c2ccccc12,1,3,4,nt,0,-5
CCOC(=O)c1ccc2ncc(-c3ccccc3)nc2c1,-1,4,nt,nt,nt,25*
CN(c1ccccc1)S(=O)(=O)c1ccc(NC(=O)CC(=O)c2ccccc2)cc1,25*,nt,nt,nt,nt,1
N#Cc1ccccc1NC(=O)c1cc(=O)c2ccccc2o1,12*,0,2,-1,nt,0
CC(=O)Nc1ccc(OC(=O)Oc2ccc(NC(C)=O)cc2)cc1,0,3,-1,4,-1,11*
Cc1cc(O)ccc1Nc1nc(-c2cccs2)cs1,-1,30*,4,7,nt,-1
CC1(C)CC(=O)C2=C(C1)OC(N)=C(C#N)C21CCC2(CC1)OCCO2,-4,-5,-3,12,0,nt
CC(C)OCCCn1c(=NC(=O)c2ccncc2)c(C#N)cc2c(=O)n3ccccc3nc21,1,nt,38*,-2,-2,nt
O=C(OCC(=O)c1c[nH]c2ccccc12)c1ccc([N+](=O)[O-])s1,-1,-6,1,-23,2,0
O=c1c2ccccc2oc2ccc(NCCCN3CCOCC3)cc12,-3,-13,0,3,12,13*
COC(=O)c1ccccc1NC(=O)c1nc(S(=O)(=O)Cc2ccccc2)ncc1Cl,1,2,1,-3,-1,-1
Cc1ccc(C(=O)NN2C(=O)/C(=C/c3cccn3C)SC2=S)cc1,13*,-8,7,-10,-3,1
Oc1ccc(/C=N\Nc2cc(N3CCOCC3)nc(N3CCOCC3)n2)c(O)c1,-1,-3,1,-15,0,-3
